We go through 18 molecules from PubChem BioAssay.

Values without a mark were called inactive. For part of these data: Results with a measured potency or affinity are listed apart. Active and inactive are the calls of the source. Unless noted, how the calls were made is not given here.

The nature of experiment [1]: antimalarial activity against Dd2 strain (AID 2302;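 active means growth inhibition above 50% at the single 2 µM test dose, taken to imply half-maximal potency below 2 µM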;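 further: 0% = DMSO untreated growth and 100% = chloroquine plus artemisinin killed control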). The settings on record: P. falciparum Dd2 in RBCs, LDH growth readout, 72 h; at 2 µM; stronger effect = higher value.
Experiment [2] in a line: HepG2 cytotoxicity, primary screen, cytotoxicity control for P. falciparum antimalarial project, cell-based, ATP luminescence (AID 2303;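 active means inhibition above 50%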;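 further: 0% = DMSO wells and 100% = digitonin-killed cells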). The note with it: HepG2 viability, 24-48 h, at 10 µM, stronger effect = higher value.
The target in experiment [3] is L-lactate dehydrogenase (Plasmodium falciparum (isolate CDC / Honduras)) (UniProt Q27743). Briefly: PfLDH activity inhibition – cell lysate, 3D7 strain, counter-screen for P. falciparum growth inhibition project (AID 2304).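 Further: 0% = vehicle and 100% = reference inhibitor.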 The settings on record: P. falciparum 3D7 crude extract, LDH APAD/NBT absorbance; at 2 µM; stronger effect = higher value.
Chain of L-lactate dehydrogenase (Plasmodium falciparum (isolate CDC / Honduras)) (Q27743 whole entry, looked up): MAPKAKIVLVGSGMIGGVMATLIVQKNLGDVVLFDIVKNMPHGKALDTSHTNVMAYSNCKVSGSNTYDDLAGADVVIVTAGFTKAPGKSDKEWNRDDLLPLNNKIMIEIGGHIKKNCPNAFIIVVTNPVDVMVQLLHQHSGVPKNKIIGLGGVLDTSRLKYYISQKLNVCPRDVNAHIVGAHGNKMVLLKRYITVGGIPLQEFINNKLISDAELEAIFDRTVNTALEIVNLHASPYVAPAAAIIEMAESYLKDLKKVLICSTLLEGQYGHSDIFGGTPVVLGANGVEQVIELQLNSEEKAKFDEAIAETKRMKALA
Experiment [4] in a line: inhibition of 3D7 malaria parasite growth – strain 3D7 (AID 2306).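 Further: 0% = DMSO wells and 100% = chloroquine plus artemisinin control wells.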 The settings on record: P. falciparum 3D7 erythrocytic growth, LDH absorbance, 72 h; at 2 µM; stronger effect = higher value.
For experiment [5], the target named is Calcium-dependent protein kinase 1 (Plasmodium falciparum (isolate 3D7)) (UniProt P62344). As to the kind of experiment: PfCDPK1 kinase inhibitors, biochemical, TCAMS library (AID 1159585; cut-off not given, nearly all actives have IC50 up to about 0.98 µM;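 further: inhibitors leave more ATP so luminescence rises with inhibition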). The settings on record: recombinant PfCDPK1, Kinase-Glo ATP depletion luminescence. In general terms: Kinase-Glo measures the ATP left after a reaction by luminescence.
Chain of Calcium-dependent protein kinase 1 (Plasmodium falciparum (isolate 3D7)) (P62344 whole entry, looked up): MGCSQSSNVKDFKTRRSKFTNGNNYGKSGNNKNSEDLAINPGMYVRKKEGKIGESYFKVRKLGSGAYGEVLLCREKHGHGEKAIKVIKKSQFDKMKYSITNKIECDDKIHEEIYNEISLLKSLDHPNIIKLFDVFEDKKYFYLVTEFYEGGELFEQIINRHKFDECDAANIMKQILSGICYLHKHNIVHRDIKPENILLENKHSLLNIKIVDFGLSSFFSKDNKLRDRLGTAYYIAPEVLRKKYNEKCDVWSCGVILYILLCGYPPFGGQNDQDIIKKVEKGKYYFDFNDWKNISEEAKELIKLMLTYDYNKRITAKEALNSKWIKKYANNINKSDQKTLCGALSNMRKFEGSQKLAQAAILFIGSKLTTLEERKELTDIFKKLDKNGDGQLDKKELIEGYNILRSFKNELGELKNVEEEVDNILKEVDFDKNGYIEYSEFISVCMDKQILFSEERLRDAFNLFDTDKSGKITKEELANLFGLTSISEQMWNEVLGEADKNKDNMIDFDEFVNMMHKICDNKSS
Experiment [6] has as its target Plasmodium falciparum protein kinase 6 (PK6, PF3D7_1337100) (UniProt Q8IDW1). Briefly: PfPK6 kinase inhibitors, biochemical, TCAMS library (AID 1159586). The note with it: recombinant PfPK6, Kinase-Glo ATP depletion luminescence.
The target of experiment [7] is Protein kinase 7 (PK7), Plasmodium falciparum 3D7 (PF3D7_0213400) (UniProt Q7YTF7). As to the kind of experiment: inhibition of Plasmodium PK7 catalytic activity – biochemical, TCAMS antimalarial set, Kinase-Glo luminescence (AID 1159587). The note with it: recombinant PfPK7, Kinase-Glo ATP depletion luminescence.
Chain of Protein kinase 7 (PK7), Plasmodium falciparum 3D7 (PF3D7_0213400) (Q7YTF7 1-343): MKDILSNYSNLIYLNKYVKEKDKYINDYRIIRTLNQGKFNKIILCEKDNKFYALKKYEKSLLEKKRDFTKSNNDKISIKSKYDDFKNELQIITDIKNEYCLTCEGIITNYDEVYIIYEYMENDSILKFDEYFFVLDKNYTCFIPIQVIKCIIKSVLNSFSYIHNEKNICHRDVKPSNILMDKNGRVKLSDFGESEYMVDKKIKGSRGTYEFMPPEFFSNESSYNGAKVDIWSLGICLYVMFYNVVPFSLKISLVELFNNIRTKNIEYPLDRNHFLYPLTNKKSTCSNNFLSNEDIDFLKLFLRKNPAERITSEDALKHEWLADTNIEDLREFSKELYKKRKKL
Experiment [8] deals with Calcium-dependent protein kinase 4 (Plasmodium falciparum (isolate 3D7)) (UniProt Q8IBS5). As to the kind of experiment: PfCDPK4 kinase inhibitors, biochemical, TCAMS library (AID 1159588; cut-off not given, nearly all actives have IC50 up to about 0.91 µM). The note with it: recombinant PfCDPK4, Kinase-Glo ATP depletion luminescence.
Chain of Calcium-dependent protein kinase 4 (Plasmodium falciparum (isolate 3D7)) (Q8IBS5 whole entry, looked up): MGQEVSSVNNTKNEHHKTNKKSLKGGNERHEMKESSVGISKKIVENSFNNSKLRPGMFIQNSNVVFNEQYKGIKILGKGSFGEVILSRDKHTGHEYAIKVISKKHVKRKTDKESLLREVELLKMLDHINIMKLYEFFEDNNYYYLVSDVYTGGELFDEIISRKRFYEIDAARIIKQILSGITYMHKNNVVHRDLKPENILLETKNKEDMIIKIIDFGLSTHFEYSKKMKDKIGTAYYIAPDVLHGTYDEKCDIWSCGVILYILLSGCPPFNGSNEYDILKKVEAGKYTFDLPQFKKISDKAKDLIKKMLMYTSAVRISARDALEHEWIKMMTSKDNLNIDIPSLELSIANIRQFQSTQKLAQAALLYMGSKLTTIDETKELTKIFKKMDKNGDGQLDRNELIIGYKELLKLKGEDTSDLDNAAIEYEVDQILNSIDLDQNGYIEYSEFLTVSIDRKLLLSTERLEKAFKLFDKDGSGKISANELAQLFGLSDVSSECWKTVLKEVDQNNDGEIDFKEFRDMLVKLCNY

Chain of Plasmodium falciparum protein kinase 6 (PK6, PF3D7_1337100) (Q8IDW1 1-305): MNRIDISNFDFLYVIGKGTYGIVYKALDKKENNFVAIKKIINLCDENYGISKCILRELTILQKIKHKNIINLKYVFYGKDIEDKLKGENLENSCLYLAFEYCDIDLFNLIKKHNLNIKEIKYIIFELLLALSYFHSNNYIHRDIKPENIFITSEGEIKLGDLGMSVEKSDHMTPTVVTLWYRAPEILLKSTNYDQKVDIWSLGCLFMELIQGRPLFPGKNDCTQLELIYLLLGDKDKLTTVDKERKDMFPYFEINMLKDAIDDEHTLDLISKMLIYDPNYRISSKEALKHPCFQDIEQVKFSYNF

What is called inhibition is the drop in the measured response relative to a control, in per cent. Consider `CCCSc1nc2c(c(=O)n1CCc1ccccc1)C1(CCCC1)Cc1ccccc1-2`, for which the figures for the growth inhibition in experiment [1] and in experiment [4] were 53% (active) and 99% (active), respectively. The inhibition in experiment [2] was 46%; in experiment [3], -4%. Besides, the result in experiment [5], in experiment [6], in experiment [7] and in experiment [8] was inactive.

`COc1ccccc1C1CCN(C2CCC(NC(=O)c3ccc4nc(-c5ccc(C)cc5)[nH]c4c3)CC2)CC1` (centres undefined): the growth inhibition in experiment [1] is 100% (active); in experiment [4] it was 101% (active). The results for the inhibition in experiment [2] and in experiment [3] were 100% (active) and 4%, respectively. Besides, the outcome in experiment [5], in experiment [6], in experiment [7] and in experiment [8] was inactive.

Take `CN(C)CCOc1ccc2c(c1)OC(C)(C)C=C2c1cccc2ccccc12`: the growth inhibition is 48% in experiment [1] and 95% (active) in experiment [4]. For the same molecule, the inhibition in experiment [2] was 66% (active); in experiment [3] it was -2%. In addition, the outcome in experiment [5], in experiment [6], in experiment [7] and in experiment [8] was inactive.

For the molecule `O=c1cc(NCCCNCc2cccc(I)c2)[nH]c2ccccc12`, the growth inhibition was 9% in experiment [1] and 90% (active) in experiment [4]. Moreover, the inhibition in experiment [2] is 10%; in experiment [3], -1%. Further, the result in experiment [5], in experiment [6], in experiment [7] and in experiment [8] was inactive.

As for `O=C(NCc1ccccc1)O[C@@H]1CNCC[C@H]1c1ccc(C(O)Cc2ccccc2)cc1` (some centres undefined), the growth inhibition is 5% in experiment [1] and 87% (active) in experiment [4]. The values for the inhibition in experiment [2] and in experiment [3] were 8% and 4%, respectively. Further, the result in experiment [5], in experiment [6], in experiment [7] and in experiment [8] was inactive.

Turning to `COc1ccccc1N=C1SC(=Cc2cn(CC(=O)N3CCCc4ccccc43)c3ccccc23)C(=O)N1C1CCCCC1`, the growth inhibition in experiment [1] was 99% (active); in experiment [4], 100% (active). Further, the inhibition in experiment [2] was 10%; in experiment [3] it was 2%. The result in experiment [5], in experiment [6], in experiment [7] and in experiment [8] was inactive.

Take `O=C(Cn1c(CCc2cccc(F)c2F)nc(=O)c2cccnc21)N(Cc1ccc(-c2ccc(C(F)(F)F)cc2)cc1)C1CCN(C2CCSCC2)CC1`: the growth inhibition was 63% (active) in experiment [1] and 101% (active) in experiment [4]. Also, the inhibition in experiment [2] is 49%; in experiment [3], 3%. Also, the outcome in experiment [5], in experiment [6], in experiment [7] and in experiment [8] was inactive.

Consider `CCOc1ccc(C(=O)N2CCOC(CCN3CCC4(CCc5ccccc54)CC3)(c3ccc(Cl)c(Cl)c3)C2)cc1` (centres undefined), for which the growth inhibition in experiment [1] is 25%; in experiment [4], 81% (active). Also, the values for the inhibition in experiment [2] and in experiment [3] were 25% and 1%, respectively. For the same molecule, the result in experiment [5], in experiment [6], in experiment [7] and in experiment [8] was inactive.

In the case of `O=C(NCC1CCN(CCN2CCC(c3cn(CCO)c4ccccc34)CC2)CC1)c1ccc(-c2ccc(C(F)(F)F)cc2)cc1`, the growth inhibition in experiment [1] is 100% (active); in experiment [4], 101% (active). Moreover, the inhibition is 100% (active) in experiment [2] and 0% in experiment [3]. Moreover, the result in experiment [5], in experiment [6], in experiment [7] and in experiment [8] was inactive.

With `CCC[C@@H]([C@@H](CC1CCCCC1)C(=O)N[C@H](C(=O)Nc1nccs1)C(C)(C)SC)N(O)C=O`, the growth inhibition in experiment [1] was 98% (active); in experiment [4] it was 97% (active). Besides, the inhibition in experiment [2] was 51% (active); in experiment [3], 7%. The outcome in experiment [5], in experiment [6], in experiment [7] and in experiment [8] was inactive.

As to `CN(C)CCOc1ccc(-n2c(-c3nonc3N)nc3cncc(-c4ccc(F)cc4)c32)cc1`, the values for the growth inhibition in experiment [1] and in experiment [4] were 7% and 97% (active), respectively. The inhibition was 10% in experiment [2] and 5% in experiment [3]. Besides, the outcome in experiment [5], in experiment [6], in experiment [7] and in experiment [8] was inactive.

For the molecule `Oc1ccc2[nH]cc(C3CCN(CCC(c4ccccc4)c4ccccc4)CC3)c2c1`, the growth inhibition was 42% in experiment [1] and 90% (active) in experiment [4]. Besides, the figures for the inhibition in experiment [2] and in experiment [3] were 27% and -3%, respectively. In addition, the result in experiment [5], in experiment [6], in experiment [7] and in experiment [8] was inactive.

For `COc1cc(NC(=O)CCCCCCCN2CCN(C)CC2)c2ncccc2c1`, the growth inhibition in experiment [1] was 83% (active); in experiment [4] it was 95% (active). Moreover, the inhibition was 2% in experiment [2] and 1% in experiment [3]. Also, the result in experiment [5], in experiment [6], in experiment [7] and in experiment [8] was inactive.

Take `COc1cccc(CN2CCCC(CCC(=O)Nc3ccc(C(F)(F)F)cc3)C2)c1O` (centres undefined): the results for the growth inhibition in experiment [1] and in experiment [4] were 97% (active) and 98% (active), respectively. The inhibition in experiment [2] was 15%; in experiment [3], -2%. Besides, the result in experiment [5], in experiment [6], in experiment [7] and in experiment [8] was inactive.

For `O=C(Nc1ccc(Cn2ncc(N3CCCNCC3)c(Cl)c2=O)cc1)Nc1ccc(F)cc1[N+](=O)[O-]`, the growth inhibition in experiment [1] was -3%; in experiment [4] it was 90% (active). In addition, the inhibition in experiment [2] is 11%; in experiment [3], -4%. Also, the result in experiment [5], in experiment [6], in experiment [7] and in experiment [8] was inactive.

As to `O=[N+]([O-])c1ccc(C(O)CNCCc2ccccc2)cc1OCc1ccccc1` (centres undefined), the growth inhibition in experiment [1] is 67% (active); in experiment [4], 94% (active). Also, the inhibition in experiment [2] is -6%; in experiment [3] it was -1%. Also, the outcome in experiment [5], in experiment [6], in experiment [7] and in experiment [8] was inactive.

Regarding `CCc1[nH]nc(C(=O)NC2CCN(CC3(c4ccc(OC)cc4)CCCCC3)CC2)c1C`, the growth inhibition in experiment [1] and in experiment [4] was 90% (active) each time. The inhibition was 2% in experiment [2] and -1% in experiment [3]. The outcome in experiment [5], in experiment [6], in experiment [7] and in experiment [8] was inactive.

For the molecule `CCCCCCCCn1c2c(c(=N)c3c1CCC3)CCCC2`, the values for the growth inhibition in experiment [1] and in experiment [4] were 100% (active) and 101% (active), respectively. The inhibition is 57% (active) in experiment [2] and 2% in experiment [3]. The result in experiment [5], in experiment [6], in experiment [7] and in experiment [8] was inactive.
